aSyn 5UTR act = Activators via SNCA 5'UTR binding, MLPCN; alpha-synuclein 5'UTR reporter, activators screen; activity score, % (tested at 7.5 µM), hits read low; actives 7.1% (n = 300,000); in the data active means activity score below about -60%
The depositor's hits bear a star. Not all results are given here.

SMILES	aSyn 5UTR act
CCC(CC)NC(=O)/C=C/c1ccccc1Cl	-100.0*
COc1ccc(NC(=O)C(=O)c2cn(CC(=O)N3CCCC3)c3ccccc23)cc1	104.6
CCc1ccc(-c2ccc(C(=O)C(F)(F)F)[nH]2)cc1	-80.3*
Cc1cc(N2CCCCC2)n2ncc(-c3ccc(Cl)cc3)c2n1	-181.3*
Cc1ccc(C)c(OCC(=O)Nc2cc(C)on2)c1	-79.9*
Cn1c(N)c(C(=O)/C=C/c2ccccc2)c(=O)[nH]c1=O	-139.7*
O=C(/C=C/c1ccccc1Cl)Nc1cccnc1	-150.4*
COc1ccc(C2=NNC(c3cc(Cl)cc4c3OCOC4)C2)c(O)c1 (stereo unspecified)	-73.2*
COc1ccc(N2C(=O)c3ccccc3NC23CCCC3)cc1	-89.8*
COc1nc(-c2ccc(C)cc2)ccc1-c1noc(-c2ccco2)n1	-69.8*
CC1CCC(NC(=O)C(=O)Nc2ccc3c(c2)OCO3)CC1 (stereo unspecified)	-114.2*
Nc1ccccc1C(=O)Nc1nccs1	-103.0*
O=C1Nc2cc(C(=O)NCCCN3CCCC3)ccc2S/C1=C/c1ccccc1F	-106.0*
CC(=O)c1sc2nc(-c3cccs3)ccc2c1N	-272.1*
O=C(CCCOc1ccccc1)N1CCCCC1	70.6
S=c1[nH]nc(-c2ccco2)n1/N=C/C(Cl)=C/c1ccccc1	-172.0*
CC1(C)CC(=O)c2sc(NC(=O)c3ccc4ncsc4c3)nc2C1	-76.6*
CCOC(=O)c1c(C)[nH]c(C(=O)CSc2ccc(Cl)cc2)c1C	-129.5*
CCC(=O)c1ccc(OCc2ccc(C(=O)OC)cc2)cc1	-73.0*
Cc1ccc(S(=O)(=O)/N=C2/C=C(C3C(=O)CC(C)(C)CC3=O)C(=O)c3ccccc32)cc1	-179.9*
CCc1nc2oc3ccccc3c(=O)c2cc1C(=O)OC	-155.9*
Cc1cc(C(=O)COC(=O)c2ccc(Br)o2)c(C)n1Cc1ccco1	-115.6*
O=C(Nc1cccc(S(=O)(=O)N2CCCCC2)c1)c1ccc([N+](=O)[O-])o1	-268.3*
CCC(=O)Nc1nnc(-c2cccs2)s1	-67.7*
COc1ccc(C(NC(C)=O)c2cc(Cl)c3cccnc3c2O)cc1 (stereo unspecified)	75.9
SMILES	aSyn 5UTR act
O=C(NCC1CCCO1)c1cc(-c2ccc(F)cc2)no1 (stereo unspecified)	-263.6*
CC(C)CCNC(=S)Nc1ccc(Br)cc1	-69.2*
COc1ccc(NC(=O)c2ccc([N+](=O)[O-])o2)cc1	-319.6*
O=[N+]([O-])c1ccc2nc(-c3ccccc3)[nH]c2c1	-121.4*
COc1ccc(Nc2nc(-c3sc(C)nc3C)cs2)c(OC)c1	-123.6*
COc1ccc(C(=O)/C(=C/c2cccs2)c2nc3ccccc3o2)cc1	-135.8*
Cc1ccc(C2CCN(C(=O)Nc3ccccc3)C2)cc1 (stereo unspecified)	-151.2*
CC(C)c1ccc(NC(=O)c2csnn2)cc1	-97.6*
C/C=C/C(=O)OCC(=O)Nc1nc2ccc(C)cc2s1	-74.3*
Cc1nc(N)nc(N)c1CCCc1ccc(Cl)c(Cl)c1	91.8
COc1ccc(C(=O)Nc2ccc3cn[nH]c3c2)c(OC)c1	-98.6*
O=C(CSc1nnc(-c2cccnc2)o1)Nc1ccccn1	-146.6*
O=C(CSc1cn(Cc2ccccc2)c2ccccc12)Nc1nccs1	-167.8*
CC(C)c1nnc(NC(=O)c2ccc3c(c2)OCO3)s1	57.1
Cc1cccc(N/C=C/C(=O)c2ccc(Cl)cc2)c1	-157.2*
CC1(C)Cc2nc3sc4c(SCC(=O)NCc5ccccc5)ncnc4c3cc2CO1	64.0
COc1ccc(OCc2nc3ccccc3[nH]2)cc1	-113.3*
O=C(NNC(=O)C(c1ccccc1)c1ccccc1)c1ccccn1	72.2
CC(NC(=O)COC(=O)c1ccc2c(c1)S(=O)(=O)N=C1CCCCCN12)C12CC3CC(CC(C3)C1)C2 (stereo unspecified)	67.8
Cc1cc(C(=O)C(C)Sc2cccc[n+]2[O-])c(C)n1-c1ccc(Cl)cc1 (stereo unspecified)	-82.1*
CSc1cccc(NC(=O)COc2ccccc2C)c1	-85.2*
Cc1ccc(C(=O)/C=C/Nc2ccc([N+](=O)[O-])cc2Br)cc1	-124.4*
O=C1c2ccccc2C(=O)C1c1ccc2ccccc2n1	94.4
N#Cc1ccsc1NC(=O)CCc1ccccc1	-80.7*
CC(C)(C)C(=O)Nc1nc(-c2ccc3c(c2)OCO3)cs1	-146.9*
SMILES	aSyn 5UTR act
COc1ccc(/C=N/Nc2ccccn2)c(OC)c1OC	-92.1*
O=C(Cc1ccccc1F)Nc1ccc2c(c1)CCC2	-169.3*
CN(C)/C=N/c1nc(-c2ccc3ccccc3c2)cs1	-145.1*
O=C(NCc1cccs1)c1cc(-c2ccc(O)cc2)on1	-157.2*
C=CCn1c(C)cc(C(=O)CSc2nc3ccccc3o2)c1C	-136.5*
CCCCNC(=O)C1CC(c2cccc([N+](=O)[O-])c2)=NO1 (stereo unspecified)	-170.8*
COc1ccc(OC)c(/C=N\Nc2nccs2)c1	-65.1*
O=C(COc1ccccc1)Nc1ccc(Cl)cn1	-114.4*
O=S(=O)(NCc1cn2ccccc2n1)c1cccs1	-63.8*
Cc1ccc(-c2csc(-c3c[nH]c4ccccc34)n2)c(C)c1	-92.2*
c1cncc(CSc2ccc(-c3cccs3)nn2)c1	-110.4*
COc1ccc(O)c(C(=O)C2c3ccccc3C(=O)N2c2ccc(C)cc2)c1 (stereo unspecified)	-116.2*
COc1ccc(-c2csc(NC(=O)CSc3n[nH]c(N)n3)n2)cc1	-123.3*
O=S(=O)(/C(=C/c1ccc(C(F)(F)F)cc1)c1nc2ccccc2[nH]1)c1ccccc1	-61.9*
c1ccc(COc2ccc(OCCn3cncn3)cc2)cc1	-110.0*
CCOc1ccc(NC(=O)c2cc3ccccc3cc2OC)cc1	-133.3*
Cc1cccc(/C(N)=N/OC(=O)Cc2cccs2)c1	-140.8*
Cc1ccc(C(=O)COC(=O)c2cccc(NC(=O)c3ccc([N+](=O)[O-])cc3[N+](=O)[O-])c2)cc1	-161.7*
CCOC(=O)c1sc2nc3c(cc2c1N)C(=O)CC(C)(C)C3	-126.0*
Cc1cccc2c1cnn2C(=O)Nc1ccccc1Br	-125.1*
Fc1ccc(CSc2nc3ccccc3[nH]2)cc1	-155.2*
CSc1ccc(NC(=O)NCc2ccccc2)cc1	-151.9*
CSc1cccc(CN(C)C(=O)C2CCC(=O)N(CCCN3CCCC3=O)C2)c1 (stereo unspecified)	-72.6*
O=[N+]([O-])c1cc(-c2ccc(/C=N/c3nc4ccccn4c3-c3ccco3)o2)ccc1Cl	-73.9*
O=C(N/N=C/C(Cl)=C\c1ccccc1)c1cccs1	-92.0*
SMILES	aSyn 5UTR act
CCCC(=O)NC(c1ccc2c(c1)OCO2)c1cc(Cl)c2cccnc2c1O (stereo unspecified)	80.4
O=C(Nc1cccc(-c2nc3ccccc3s2)c1)c1cccs1	-63.4*
Cc1ccc(-c2nnc(SCc3ccccc3F)o2)cc1	-80.6*
CC(=O)/C=C(\C)Nc1c(C)n(C)n(-c2ccccc2)c1=O	-81.7*
Cc1cc(NC(=O)CCSc2ccccc2)ccc1Br	-61.6*
O=C(Nc1cccc(-c2cn3ccccc3n2)c1)c1ccccc1	-64.5*
CCN(CC(=O)Nc1ccc2c(c1)OCCO2)C(=O)c1ccc(Cl)cc1Cl	-111.7*
CC(C)(C)c1ccc(/C=C/C(=O)Nc2ccncc2)cc1	-77.1*
Cc1ccccc1NC(=O)c1ccc2c(c1)OCCO2	-157.0*
O=C(/C=C/c1ccc(Br)cc1)c1ccc(NC2=NCCCS2)cc1	-98.8*
O=C(NC1CCCC1)c1n[nH]c2ccccc12	-85.7*
CSCc1ccc(C(=O)NCCSc2ccc(Br)cc2)cc1	-96.2*

Bioassay records (PubChem)
